Here are results for six compounds from ChEMBL document CHEMBL1961873, “Compounds: GSK PKIS; Assays: Nanosyn kinase panel” (2012).

As a reminder, the inhibition is the change of the read-out against control, counted positive when it falls.

Molecules are shown by their SMILES.

Test [1] has as its target Tyrosine-protein kinase receptor UFO (Homo sapiens) (UniProt P30530). As to conditions: at 1 µM.
Test [2] concerns the target Tyrosine-protein kinase Blk (Homo sapiens) (UniProt P51451). As to conditions: at 0.1 µM.
The target is the same in test [3]. As to conditions: at 1 µM.
Test [4] addresses T1, Cytoplasmic tyrosine-protein kinase BMX (Homo sapiens) (UniProt P51813).
T1 sequence (whole entry): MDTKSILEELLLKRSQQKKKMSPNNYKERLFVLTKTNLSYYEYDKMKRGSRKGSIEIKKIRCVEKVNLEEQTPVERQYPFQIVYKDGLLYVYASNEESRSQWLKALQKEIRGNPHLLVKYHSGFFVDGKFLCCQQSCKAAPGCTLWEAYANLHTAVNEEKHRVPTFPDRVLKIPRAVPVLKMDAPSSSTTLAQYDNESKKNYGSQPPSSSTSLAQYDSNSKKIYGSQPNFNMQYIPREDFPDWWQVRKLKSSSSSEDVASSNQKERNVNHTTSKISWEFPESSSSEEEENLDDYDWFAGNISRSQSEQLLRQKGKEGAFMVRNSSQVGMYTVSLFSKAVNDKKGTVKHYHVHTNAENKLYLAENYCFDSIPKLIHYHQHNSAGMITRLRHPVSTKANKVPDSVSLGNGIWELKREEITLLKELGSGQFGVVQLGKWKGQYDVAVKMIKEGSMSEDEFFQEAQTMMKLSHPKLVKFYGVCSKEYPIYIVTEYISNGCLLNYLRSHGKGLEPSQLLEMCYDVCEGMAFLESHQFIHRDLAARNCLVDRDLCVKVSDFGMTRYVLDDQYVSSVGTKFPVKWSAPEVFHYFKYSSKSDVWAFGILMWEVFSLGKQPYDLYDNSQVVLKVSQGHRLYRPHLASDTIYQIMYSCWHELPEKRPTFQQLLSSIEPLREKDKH
As to conditions: at 0.1 µM.

Test [5] has as its target T1, Cytoplasmic tyrosine-protein kinase BMX (Homo sapiens). The settings on record: at 1 µM.
Test [6] deals with Protein-tyrosine kinase 6 (Homo sapiens) (UniProt Q13882). As to conditions: at 0.1 µM.
For test [7] the target is unchanged. The settings on record: at 1 µM.
The target of test [8] is Tyrosine-protein kinase BTK (Homo sapiens) (UniProt Q06187). As to conditions: at 0.1 µM.
The target is the same in test [9]. As to conditions: at 1 µM.
Test [10] deals with Tyrosine-protein kinase CSK (Homo sapiens) (UniProt P41240). The settings on record: at 0.1 µM.
Tyrosine-protein kinase CSK (Homo sapiens), sequence (P41240 2-450 limits assumed): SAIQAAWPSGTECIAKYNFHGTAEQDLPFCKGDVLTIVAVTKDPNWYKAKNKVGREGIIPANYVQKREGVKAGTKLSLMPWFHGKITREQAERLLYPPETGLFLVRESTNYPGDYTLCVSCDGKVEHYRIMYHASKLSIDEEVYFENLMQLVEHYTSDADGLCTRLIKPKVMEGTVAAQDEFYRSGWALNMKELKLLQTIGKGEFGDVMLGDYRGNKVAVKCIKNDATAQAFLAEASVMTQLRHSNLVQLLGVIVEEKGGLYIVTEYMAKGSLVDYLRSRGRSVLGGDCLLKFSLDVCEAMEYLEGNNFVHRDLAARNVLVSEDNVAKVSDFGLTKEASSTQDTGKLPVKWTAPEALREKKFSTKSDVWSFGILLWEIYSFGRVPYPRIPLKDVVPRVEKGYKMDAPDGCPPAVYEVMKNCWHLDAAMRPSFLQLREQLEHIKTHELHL
For test [11] the target is unchanged. As to conditions: at 1 µM.
Test [12] addresses T2, Discoidin domain-containing receptor 2 (Homo sapiens) (UniProt Q16832).
T2 sequence (whole entry): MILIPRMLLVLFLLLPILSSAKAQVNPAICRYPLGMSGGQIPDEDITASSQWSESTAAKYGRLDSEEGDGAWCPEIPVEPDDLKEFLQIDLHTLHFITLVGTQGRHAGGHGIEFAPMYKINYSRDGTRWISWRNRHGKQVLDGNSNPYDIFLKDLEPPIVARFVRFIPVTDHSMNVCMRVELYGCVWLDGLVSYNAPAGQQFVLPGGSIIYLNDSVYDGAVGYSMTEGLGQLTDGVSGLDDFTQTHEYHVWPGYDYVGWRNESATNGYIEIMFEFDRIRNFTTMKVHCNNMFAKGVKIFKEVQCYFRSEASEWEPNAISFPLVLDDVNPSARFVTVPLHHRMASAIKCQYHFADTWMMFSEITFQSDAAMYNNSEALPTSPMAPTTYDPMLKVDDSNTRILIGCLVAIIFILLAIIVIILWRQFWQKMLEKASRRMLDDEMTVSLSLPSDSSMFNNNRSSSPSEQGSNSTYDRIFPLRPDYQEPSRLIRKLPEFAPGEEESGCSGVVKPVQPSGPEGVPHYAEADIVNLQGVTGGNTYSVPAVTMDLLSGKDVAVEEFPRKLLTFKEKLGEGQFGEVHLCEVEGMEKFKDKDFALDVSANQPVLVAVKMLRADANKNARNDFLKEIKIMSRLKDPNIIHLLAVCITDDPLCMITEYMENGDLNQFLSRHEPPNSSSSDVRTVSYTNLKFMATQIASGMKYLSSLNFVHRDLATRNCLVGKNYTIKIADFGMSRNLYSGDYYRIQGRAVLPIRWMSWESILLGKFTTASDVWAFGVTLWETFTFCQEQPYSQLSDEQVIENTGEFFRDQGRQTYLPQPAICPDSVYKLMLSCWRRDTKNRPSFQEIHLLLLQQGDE
The settings on record: at 0.1 µM.

Test [13] has as its target T2, Discoidin domain-containing receptor 2 (Homo sapiens). As to conditions: at 1 µM.
In test [14] the target is Epidermal growth factor receptor (Homo sapiens) (UniProt P00533). As to conditions: at 0.1 µM.
Epidermal growth factor receptor (Homo sapiens), sequence (P00533 whole entry): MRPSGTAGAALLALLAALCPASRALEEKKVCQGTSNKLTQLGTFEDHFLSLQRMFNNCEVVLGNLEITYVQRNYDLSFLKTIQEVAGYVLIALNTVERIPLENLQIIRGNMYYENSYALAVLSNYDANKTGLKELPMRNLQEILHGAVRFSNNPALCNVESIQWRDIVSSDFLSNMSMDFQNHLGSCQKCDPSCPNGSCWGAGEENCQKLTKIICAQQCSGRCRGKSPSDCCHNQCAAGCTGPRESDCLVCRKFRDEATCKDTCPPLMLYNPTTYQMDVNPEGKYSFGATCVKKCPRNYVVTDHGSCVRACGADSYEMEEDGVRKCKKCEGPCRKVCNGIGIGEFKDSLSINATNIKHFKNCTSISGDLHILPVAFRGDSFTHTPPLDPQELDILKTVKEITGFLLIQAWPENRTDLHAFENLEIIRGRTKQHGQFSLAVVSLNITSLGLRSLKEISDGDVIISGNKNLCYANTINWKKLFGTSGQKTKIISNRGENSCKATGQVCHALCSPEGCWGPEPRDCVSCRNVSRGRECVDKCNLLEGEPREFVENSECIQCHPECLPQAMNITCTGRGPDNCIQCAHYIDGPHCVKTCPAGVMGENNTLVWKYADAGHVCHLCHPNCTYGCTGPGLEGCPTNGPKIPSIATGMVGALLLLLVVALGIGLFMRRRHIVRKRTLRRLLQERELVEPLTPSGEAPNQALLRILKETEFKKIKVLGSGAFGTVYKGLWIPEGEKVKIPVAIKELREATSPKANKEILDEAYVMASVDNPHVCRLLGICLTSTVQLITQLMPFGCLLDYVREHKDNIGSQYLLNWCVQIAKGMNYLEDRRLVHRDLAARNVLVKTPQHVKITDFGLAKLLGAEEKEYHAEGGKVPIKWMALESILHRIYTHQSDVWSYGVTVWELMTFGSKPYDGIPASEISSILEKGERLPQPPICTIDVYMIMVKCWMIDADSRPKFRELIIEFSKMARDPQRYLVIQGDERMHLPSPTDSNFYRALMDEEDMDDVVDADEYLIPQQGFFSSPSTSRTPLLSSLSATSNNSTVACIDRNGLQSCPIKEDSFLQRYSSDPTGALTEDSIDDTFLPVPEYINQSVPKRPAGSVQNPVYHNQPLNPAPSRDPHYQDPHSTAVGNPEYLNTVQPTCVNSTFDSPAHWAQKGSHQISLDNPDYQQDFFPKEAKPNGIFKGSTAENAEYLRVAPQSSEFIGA
Test [15] has the same target. The settings on record: at 1 µM.
Test [16] relates to Epidermal growth factor receptor (Homo sapiens), P00533 [L858R]. The settings on record: at 0.1 µM.
The test system is the same in test [17]. The settings on record: at 1 µM.
For test [18], the system named is Epidermal growth factor receptor (Homo sapiens), P00533 [L861Q]. The settings on record: at 0.1 µM.
Epidermal growth factor receptor (Homo sapiens), P00533 [L861Q], sequence (P00533 whole entry L861Q): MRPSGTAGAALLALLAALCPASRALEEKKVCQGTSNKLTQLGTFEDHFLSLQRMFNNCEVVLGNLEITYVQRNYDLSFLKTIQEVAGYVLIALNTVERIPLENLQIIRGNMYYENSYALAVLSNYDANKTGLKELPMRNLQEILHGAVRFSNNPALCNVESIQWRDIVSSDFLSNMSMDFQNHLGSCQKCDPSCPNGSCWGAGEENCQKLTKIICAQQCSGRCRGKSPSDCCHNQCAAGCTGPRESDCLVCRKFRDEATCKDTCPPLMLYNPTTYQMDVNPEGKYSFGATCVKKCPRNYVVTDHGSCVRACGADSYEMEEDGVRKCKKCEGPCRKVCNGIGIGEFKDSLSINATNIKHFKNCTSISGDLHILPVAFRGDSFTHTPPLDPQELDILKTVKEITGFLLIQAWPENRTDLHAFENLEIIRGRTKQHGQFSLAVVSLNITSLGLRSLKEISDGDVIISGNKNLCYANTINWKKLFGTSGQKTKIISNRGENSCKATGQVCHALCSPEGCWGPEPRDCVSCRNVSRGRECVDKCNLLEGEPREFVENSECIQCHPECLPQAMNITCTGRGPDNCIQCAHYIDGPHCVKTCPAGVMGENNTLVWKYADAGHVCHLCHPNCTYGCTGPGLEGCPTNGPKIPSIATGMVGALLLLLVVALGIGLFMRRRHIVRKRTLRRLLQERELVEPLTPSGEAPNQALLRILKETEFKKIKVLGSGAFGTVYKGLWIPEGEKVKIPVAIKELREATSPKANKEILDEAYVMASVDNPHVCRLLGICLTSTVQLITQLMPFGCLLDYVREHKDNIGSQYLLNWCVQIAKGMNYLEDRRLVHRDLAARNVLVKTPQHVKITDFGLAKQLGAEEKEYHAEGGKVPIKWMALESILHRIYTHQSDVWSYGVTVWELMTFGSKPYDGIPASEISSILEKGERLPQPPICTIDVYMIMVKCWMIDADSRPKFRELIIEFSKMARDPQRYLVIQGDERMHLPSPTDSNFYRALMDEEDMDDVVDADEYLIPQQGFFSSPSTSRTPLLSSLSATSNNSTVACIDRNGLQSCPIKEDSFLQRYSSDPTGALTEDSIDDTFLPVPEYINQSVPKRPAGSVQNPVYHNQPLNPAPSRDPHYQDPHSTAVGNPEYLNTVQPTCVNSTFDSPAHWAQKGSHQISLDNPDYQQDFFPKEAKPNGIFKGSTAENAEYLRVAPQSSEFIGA
For test [19] the test system is unchanged. The settings on record: at 1 µM.
The test system of test [20] is Epidermal growth factor receptor (Homo sapiens), P00533 [T790M]. As to conditions: at 0.1 µM.
Epidermal growth factor receptor (Homo sapiens), P00533 [T790M], sequence (P00533 whole entry T790M): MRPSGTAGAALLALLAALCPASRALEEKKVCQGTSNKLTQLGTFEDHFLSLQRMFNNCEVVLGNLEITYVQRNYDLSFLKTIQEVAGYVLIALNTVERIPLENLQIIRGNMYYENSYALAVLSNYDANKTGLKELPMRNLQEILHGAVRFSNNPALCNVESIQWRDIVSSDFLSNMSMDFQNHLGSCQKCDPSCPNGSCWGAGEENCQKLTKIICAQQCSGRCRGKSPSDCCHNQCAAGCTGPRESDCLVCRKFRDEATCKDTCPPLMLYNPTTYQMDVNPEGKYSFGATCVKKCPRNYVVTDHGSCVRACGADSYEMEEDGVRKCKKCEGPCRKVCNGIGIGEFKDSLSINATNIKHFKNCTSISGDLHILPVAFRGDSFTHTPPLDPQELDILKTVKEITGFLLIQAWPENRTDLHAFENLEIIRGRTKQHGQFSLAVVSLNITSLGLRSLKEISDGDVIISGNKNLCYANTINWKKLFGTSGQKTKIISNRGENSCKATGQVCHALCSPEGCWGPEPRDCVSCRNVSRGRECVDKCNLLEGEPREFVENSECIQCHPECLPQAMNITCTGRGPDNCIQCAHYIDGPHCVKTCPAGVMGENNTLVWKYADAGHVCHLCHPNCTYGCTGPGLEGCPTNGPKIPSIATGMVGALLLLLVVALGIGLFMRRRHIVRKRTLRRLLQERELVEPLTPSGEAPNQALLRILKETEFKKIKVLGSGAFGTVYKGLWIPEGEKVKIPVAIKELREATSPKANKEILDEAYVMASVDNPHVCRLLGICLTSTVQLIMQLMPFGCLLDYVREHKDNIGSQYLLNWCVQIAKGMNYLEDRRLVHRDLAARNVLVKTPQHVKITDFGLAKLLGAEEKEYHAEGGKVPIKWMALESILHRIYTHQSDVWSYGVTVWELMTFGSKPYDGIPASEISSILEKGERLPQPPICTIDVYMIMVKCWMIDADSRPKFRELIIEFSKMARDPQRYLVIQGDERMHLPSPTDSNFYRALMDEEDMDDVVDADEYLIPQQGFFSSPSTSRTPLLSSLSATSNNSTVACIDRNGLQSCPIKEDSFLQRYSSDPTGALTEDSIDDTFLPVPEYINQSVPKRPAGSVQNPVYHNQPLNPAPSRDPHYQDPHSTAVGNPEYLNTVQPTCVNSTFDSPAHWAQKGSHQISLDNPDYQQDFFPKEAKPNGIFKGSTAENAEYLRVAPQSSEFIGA

Tyrosine-protein kinase receptor UFO (Homo sapiens), sequence (P30530 whole entry): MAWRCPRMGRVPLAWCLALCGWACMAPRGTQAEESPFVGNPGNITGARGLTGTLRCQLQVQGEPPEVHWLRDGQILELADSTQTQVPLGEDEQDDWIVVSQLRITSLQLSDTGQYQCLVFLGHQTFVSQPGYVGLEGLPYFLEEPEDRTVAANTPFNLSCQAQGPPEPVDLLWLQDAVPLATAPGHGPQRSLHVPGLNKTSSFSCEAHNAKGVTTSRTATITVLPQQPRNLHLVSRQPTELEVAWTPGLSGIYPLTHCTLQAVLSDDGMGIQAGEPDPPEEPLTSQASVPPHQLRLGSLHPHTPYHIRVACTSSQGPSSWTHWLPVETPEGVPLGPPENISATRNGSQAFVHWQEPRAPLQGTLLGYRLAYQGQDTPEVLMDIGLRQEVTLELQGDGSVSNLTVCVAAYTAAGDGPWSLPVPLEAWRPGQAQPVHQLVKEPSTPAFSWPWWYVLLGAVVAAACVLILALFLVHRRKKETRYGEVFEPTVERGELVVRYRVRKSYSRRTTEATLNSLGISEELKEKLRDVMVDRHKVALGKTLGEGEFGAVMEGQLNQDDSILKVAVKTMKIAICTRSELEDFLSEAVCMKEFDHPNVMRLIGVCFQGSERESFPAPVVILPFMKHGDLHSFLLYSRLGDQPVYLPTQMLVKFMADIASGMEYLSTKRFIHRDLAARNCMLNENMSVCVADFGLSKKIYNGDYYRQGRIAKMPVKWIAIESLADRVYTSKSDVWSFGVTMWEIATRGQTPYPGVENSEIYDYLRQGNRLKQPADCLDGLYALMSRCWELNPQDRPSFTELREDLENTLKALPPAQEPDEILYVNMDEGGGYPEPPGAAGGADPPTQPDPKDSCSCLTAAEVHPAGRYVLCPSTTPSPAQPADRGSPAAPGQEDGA

Consider `N#Cc1c(NC(=O)c2ccc(F)cc2)sc2c1CCCC2`, for which the inhibition in test [1] was -1.26%; in test [2] it was 0.68%; in [3], 1.75%; in test [4], 1.31%; in test [5], 0.33%; in [6], -0.11%. In addition, the inhibition is -2% in test [7]; -1.3% in test [8]; -0.45% in [9]; 1.81% in test [10]; 0.65% in test [11]; 0.36% in test [12]. The inhibition in test [13] was -0.2%; in test [14] it was 0.63%; in [15], 1.78%; in [16], 0.66%; in [17], 2.49%; in test [18] it was -0.06%. Besides, the inhibition is -1.78% in test [19] and -0.49% in test [20].

On to `CCn1c(-c2nonc2N)nc2cnc(Oc3cccc(NC(=O)c4ccc(N(C)C)cc4)c3)cc21`, for which the inhibition was -3.3% in [1]; 0.9% in [2]; 2.27% in [3]; 1.63% in [4]; 1.66% in [5]; -0.08% in [6]. Besides, the inhibition in test [7] is -0.57%; in test [8], -0.86%; in test [9] it was -0.69%; in test [10] it was 2.19%; in test [11], -0.54%; in test [12], 1.4%. Besides, the inhibition in test [13] stood at 1.45%; in test [14] it was 2.76%; in test [15], 1.68%; in test [16] it was 1.49%; in test [17], 1.2%; in test [18] it was 1.12%. The figures for the inhibition in [19] and in test [20] were -0.57% and 0.09%, respectively.

As to `COC(=O)c1sc(-n2cnc3cc(OC)c(OC)cc32)cc1OCc1ccccc1C(F)(F)F`, the inhibition is -2.03% in [1]; 3.54% in test [2]; 22.4% in test [3]; 3.04% in [4]; 6.66% in test [5]; 2.66% in [6]. Besides, the inhibition in test [7] was 4.35%; in test [8], -0.65%; in [9], 1.6%; in test [10] it was 1.76%; in test [11], 0.42%; in test [12], 2.46%. Further, the inhibition in [13] is 2.44%; in test [14], -0.33%; in [15] it was 2.22%; in test [16] it was 1.6%; in test [17] it was 6.95%; in test [18] it was 3.31%. Further, the inhibition turned out to be 0.15% in test [19] and 1.36% in test [20].

On to `c1cc(-c2cnn3nc(N4CCOCC4)ccc23)nc(NC2CC2)n1`, for which the inhibition in [1] was -5.65%; in test [2] it was 2.34%; in test [3], 7.51%; in test [4], 0.89%; in test [5], 2.31%; in test [6] it was 6.35%. The inhibition in test [7] stood at 7.89%; in test [8], 1.63%; in test [9], 2.33%; in test [10], 10.8%; in test [11], 5.31%; in test [12], 1.38%. Moreover, the inhibition is 3.9% in test [13]; 4.04% in [14]; 6.33% in test [15]; 5.72% in test [16]; 2.16% in test [17]; 3.88% in test [18]. The figures for the inhibition in test [19] and in [20] were 2.28% and 2.15%, respectively.

For `Clc1ccc(-c2nn3ncccc3c2-c2ccnc(Nc3ccccc3)n2)cc1`, the inhibition in test [1] is -0.77%; in [2], 3.97%; in test [3], 15%; in test [4], -0.61%; in test [5], 13.9%; in test [6], 7.5%. Further, the inhibition was 40.2% in test [7]; 0.8% in test [8]; 2.63% in test [9]; 0.47% in test [10]; 5.89% in test [11]; 3% in [12]. The inhibition was 76.7% in test [13]; 13.2% in test [14]; 61.7% in test [15]; 43.5% in test [16]; 87.6% in test [17]; 12% in test [18]. Moreover, the figures for the inhibition in test [19] and in test [20] were 58.5% and 1.98%, respectively.

`COc1cc2ncn(-c3cc(OCc4ccccc4C(F)(F)F)c(C(=O)N(C)C)s3)c2cc1OC`: the inhibition in test [1] was 1.68%; in [2] it was 0.87%; in [3], 7.34%; in [4] it was 3.03%; in [5], 3.07%; in test [6], -0.28%. Besides, the inhibition in test [7] is -0.8%; in [8], -1.28%; in test [9], -0.85%; in test [10], -1.4%; in test [11] it was 0.02%; in test [12], 0.21%. The inhibition in test [13] was -0.91%; in test [14], 0.21%; in test [15], 0.03%; in test [16] it was -1.55%; in test [17], -0.64%; in [18] it was -1.32%. Further, the inhibition in [19] was -1.92%; in [20] it was -1.33%.
